Screening results: PubChem BioAssay, National Center for Advancing Translational Sciences (NCATS)
An excerpt weighted towards active compounds, which were near 10% of everything screened.
JMJD2A Tudor: qHTS Assay for Inhibitors of JMJD2A-Tudor Domain; Lysine-specific demethylase 4A (Homo sapiens), O75164; AlphaScreen JMJD2A-Tudor / H3K4me3 peptide binding; Potency, µM (doses to about 114 µM), usual class: inhibitors; hit rate 4.4% among 390,000; further: nearly all actives have a fitted effect of over 50% in size
G9a block: qHTS Assay for Inhibitors of Histone Lysine Methyltransferase G9a; Histone-lysine N-methyltransferase EHMT2 (Homo sapiens), Q96KQ7; G9a H3K9 monomethylation, AlphaScreen, 2 h; Potency, µM (series often up to 102 µM), actives largely listed as inhibitors; hit rate 8.8% among 350,000; further: nearly all actives have a fitted effect of over 75% in size
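Using a bead-based AlphaScreen, monomethylated H3K9 product from 2 h room-temperature reactions (G9a 20 nM, peptide 500 nM, SAM 20 uM) was detected with 0.5 ug/mL rabbit anti-H3K9me1 antibody.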
BAZ2B block: qHTS Assay for Inhibitors of BAZ2B. AID 504333, 2011. Potency, µM (highest dose often 114 µM), actives largely listed as inhibitors. AlphaScreen BAZ2B-H3K14Ac peptide displacement. hit rate 4.4% among 360,000; further: nearly all actives have a fitted effect of over 60% in size
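BAZ2B 50 nM plus b-H3(5-23)K14Ac 50 nM, PBS pH 7.4/0.01% Tween-20, 30 min RT; compound added (max 110 uM), 30 min RT; streptavidin donor/Ni-chelate acceptor beads 10 ug/mL final, 20 min dark; AlphaScreen read.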
L3MBTL1 inh: qHTS Assay for the Inhibitors of L3MBTL1 | Lethal(3)malignant brain tumor-like protein 1 (Homo sapiens), Q9Y468 | AlphaScreen L3MBTL1–H3K9me1 peptide binding | Potency, µM (series often up to 57.1 µM), most hits filed as inhibitors | hit rate 0.66% among 230,000; further: nearly all actives have a fitted effect of over 60% in size
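L3MBTL1 (50 nM) pre-complexed 30 min with biotinylated H3(1-15)K9me1 peptide (75 nM), then compounds added for 30 min at room temperature; AlphaScreen streptavidin donor/nickel chelate acceptor beads (10 ug/mL final) read after 30 min dark incubation.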
GLS inh: qHTS for Inhibitors of Glutaminase (GLS) | Glutaminase kidney isoform, mitochondrial (Homo sapiens), O94925 | hit rate 0.21% among 410,000 | AID 624170, 2012 | GLS enzymatic activity, qHTS titration | Potency, µM (highest dose often 45.5 µM), actives largely listed as inhibitors
Target sequence (O94925 whole entry, looked up, canonical isoform): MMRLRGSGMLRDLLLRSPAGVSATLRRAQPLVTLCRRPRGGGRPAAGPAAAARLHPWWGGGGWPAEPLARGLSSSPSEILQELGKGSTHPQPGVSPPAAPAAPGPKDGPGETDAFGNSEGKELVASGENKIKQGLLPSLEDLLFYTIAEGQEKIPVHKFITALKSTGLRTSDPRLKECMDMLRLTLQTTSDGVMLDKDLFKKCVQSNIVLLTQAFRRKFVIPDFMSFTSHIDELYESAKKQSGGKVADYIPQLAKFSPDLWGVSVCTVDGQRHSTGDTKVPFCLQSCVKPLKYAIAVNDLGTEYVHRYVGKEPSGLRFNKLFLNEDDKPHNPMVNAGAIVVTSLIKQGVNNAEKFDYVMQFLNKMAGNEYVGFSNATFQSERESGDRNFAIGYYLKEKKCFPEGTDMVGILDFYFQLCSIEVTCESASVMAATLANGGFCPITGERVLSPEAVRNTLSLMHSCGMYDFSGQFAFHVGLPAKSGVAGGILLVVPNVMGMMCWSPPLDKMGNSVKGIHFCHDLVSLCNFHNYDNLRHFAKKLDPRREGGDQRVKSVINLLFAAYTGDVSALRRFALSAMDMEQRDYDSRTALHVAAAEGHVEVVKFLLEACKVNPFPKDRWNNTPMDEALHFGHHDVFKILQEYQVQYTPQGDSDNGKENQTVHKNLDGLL
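Assay buffer: 45 mM KH2PO4 pH 8.2, 0.02% Tween-20. hKGA acts on L-glutamine (1 mM solution added); product glutamate is reported by an oxidase/peroxidase Amplex Red coupling, with fluorescence taken at baseline and 30 min.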
HP1b chromo inh: HTS for Inhibitors of HP1-beta Chromodomain Interactions with Methylated Histone Tails; Chromobox protein homolog 1 (Homo sapiens), P83916; AlphaScreen HP1-beta / biotin-H3K9me3 peptide binding; Potency, µM (top dose mostly 114 µM), most hits filed as inhibitors; hit rate 0.56% among 390,000; AID 540317, 2011; further: nearly all actives have a fitted effect of over 70% in size
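HP1-beta protein (50 nM final) preincubated 30 min at room temperature with biotinylated H3(1-18)K9me3 peptide (50 nM) in PBS pH 7.4, 0.01% Tween-20, then compound added for 30 min. AlphaScreen streptavidin donor/nickel chelate acceptor beads (10 ug/mL final), 30 min dark, luminescence read.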
Numbers stand for hits; . = inactive; ? = inconclusive; / = no result shown. The call rests on the fitted dose curve; in most records, active means well fitted curve in the direction sought with a large enough effect; inconclusive means small, poorly fitted or top-dose-only effect, or another doubt; inactive means no such curve, though single readings can be large; an effect the other way counts as inactive or inconclusive.

SMILES	JMJD2A Tudor	G9a block	BAZ2B block	L3MBTL1 inh	GLS inh	HP1b chromo inh
COc1ccc(-c2csc(NC(=O)CS(=O)(=O)c3ccccc3)n2)cc1	.	45µM	.	.	.	.
OC(CC#CCN1CCCC1)(c1ccccc1)c1ccccc1	.	28µM	.	.	.	.
CCOC(=O)C1=C(CSc2nc(-c3ccccc3)ccc2C#N)OC(N)=C(C#N)C1c1ccc(OC)cc1 (stereo not given)	.	32µM	.	.	.	.
COc1cccc(N2CC(C(=O)Nc3nnc(SCC(=O)NC4CCCC4)s3)CC2=O)c1 (stereo not given)	.	32µM	.	/	.	.
CCOC(=O)c1cc(-c2ccc(OC)cc2)nn1-c1ccccc1C(=O)O	?	/	?	?	11µM	?
CCSc1nnc2c(n1)OC(c1ccc(C)s1)Nc1ccccc1-2 (stereo not given)	.	.	.	/	.	.
COc1cc(C(=S)N2CCOCC2)cc(OC)c1OC(=O)Cc1ccc(F)cc1	79.4µM	3.16µM	?	.	.	?
Cc1ccc2c(c1)c1c(n2CC(O)CNC(CO)(CO)CO)CCCC1 (stereo not given)	?	50.1µM	?	/	.	.
O=C(Nc1ccc(-c2nnn(CC(=O)N3CCN(C(=O)c4ccco4)CC3)n2)cc1)c1ccccc1F	/	56µM	.	.	/	/
Cc1ccc(F)cc1NC(=O)CSc1nc(-c2cccs2)cc(C(F)(F)F)n1	.	.	.	/	.	.
CCOC(=O)CN(C)C(=O)C1CC(CO[Si](C)(C)C(C)(C)C)=CN1C(=O)OC(C)(C)C (stereo not given)	.	/	/	/	/	.
Cc1ccccc1NC(=O)CN(c1ccc(Cl)cc1Cl)S(=O)(=O)c1ccccc1	.	.	.	/	.	.
O=[N+]([O-])c1ccc(Nc2ccc(F)cc2)cc1	.	.	.	/	.	.
CCOc1cc(C2c3c(-c4cc(C)ccc4O)n[nH]c3C(=O)N2CCCOC(C)C)ccc1O (stereo not given)	?	.	?	/	.	.
Cn1c(SCc2nn[nH]n2)nc2c1c(=O)n(Cc1ccccc1Cl)c(=O)n2C	.	?	.	.	11µM	.
CC1/C(=N/O)CC(c2ccco2)NC1c1ccco1 (stereo not given)	.	.	.	.	.	.
CSc1nc(-c2ccccc2)nc(NC(=O)c2ccccc2)c1C(C)=O	.	.	.	.	.	.
O=C(CCc1n[nH]c(=O)[nH]c1=O)Nc1cccc([N+](=O)[O-])c1	?	50.1µM	/	/	.	.
CSc1oc(-c2ccccc2)nc1S(=O)(=O)c1ccc(F)cc1	.	40µM	.	.	.	.
CCCCOc1ccc(C(=O)Nc2ccc3c(c2)CCCN3S(=O)(=O)c2ccc(C)cc2)cc1	.	.	.	/	.	.
CN(CCO)c1nc(-c2cccs2)nc2ccccc12	.	/	/	/	/	.
CCOc1ccc(C(C)=O)cc1N1C(=O)C2C3C=CC(C3=C(C)C)C2C1=O (stereo not given)	.	?	.	.	.	.
Cc1c(Br)c(-c2n[nH]c(=S)n2Cc2ccco2)nn1C	?	10µM	.	.	.	.
O=C(c1cccc(S(=O)(=O)N2CCc3ccccc3C2)c1)N1CCN(c2ccccc2)CC1	.	.	.	.	.	.
CC1CN(c2c(F)c(N)c3c(=O)c(C(=O)O)cn(C4CC4)c3c2F)CC(C)N1 (stereo not given)	/	.	/	/	.	/
SMILES	JMJD2A Tudor	G9a block	BAZ2B block	L3MBTL1 inh	GLS inh	HP1b chromo inh
Cc1ccccc1Cn1c(=O)n(CCCC(=O)NCc2ccco2)c(=O)c2sccc21	.	.	.	/	.	.
COc1cc(CCC(=O)Nc2cccc(C(F)(F)F)c2)cc(OC)c1OC	.	45µM	.	.	.	.
CC1(C)Cc2ccccc2C2CC(O)C(=O)N21 (stereo not given)	89.1µM	22.4µM	.	.	.	.
COc1ccc2sc(N(Cc3cccnc3)C(=O)C3COc4ccccc4O3)nc2c1 (stereo not given)	.	.	.	/	.	.
COc1cc(CNCCN2CCOCC2)ccc1OCC(=O)NC(C)(C)C	.	?	.	.	.	.
Cc1ccc(S(=O)(=O)c2nc(-c3ccccc3)oc2N2CCCC2)cc1	28µM	1.3µM	?	.	.	?
O=C(NC(=S)Nc1cccc([N+](=O)[O-])c1)c1ccco1	.	.	.	.	.	.
Cc1ccc(-n2nc3ccc(NC(=S)NC(=O)/C=C/c4ccco4)cc3n2)cc1	.	.	.	.	.	.
COc1ccc(C(C)NS(=O)(=O)Cc2ccccc2)cc1 (stereo not given)	.	50µM	.	.	.	.
COc1ccccc1N=c1scc(-c2ccc3c(c2)NC(=O)CO3)n1CC1CCCO1 (stereo not given)	?	?	44.7µM	/	.	?
CCN(CC)S(=O)(=O)c1cccc(C(=O)N/N=C/c2ccccn2)c1	?	?	56.2µM	.	.	.
Cc1ccccc1NC(=O)CN1C(=O)C2C3CC(C(Br)C3Br)C2C1=O (stereo not given)	?	5µM	.	.	.	?
O=C(CSc1n[nH]c(-c2ccc(F)cc2)n1)N1CCN(c2ccc(F)cc2)CC1	.	.	.	/	.	.
CN(Cc1ccccc1)S(=O)(=O)c1ccc(NC(=O)c2cc(=O)c3ccccc3o2)cc1	.	.	.	/	.	.
Cc1ccc(NC(=O)C2(C)Cc3ccccc3C(=O)O2)c(C)c1 (stereo not given)	.	.	.	/	.	.
COc1ccccc1CN1C[C@@H]2C[C@@H](c3[nH]c4c(C)cccc4c3C)N3CCC[C@@]23C1=O	.	44.7µM	?	.	.	.
COCCCNC(=O)Cn1cnc2sc(C)c(S(=O)(=O)N3CCC(C)CC3)c2c1=O	.	.	.	/	.	.
CCc1ccc(CNC(=O)CC2C(=O)NCCN2Cc2ccccc2F)nc1 (stereo not given)	.	79µM	.	/	.	.
CCn1ccc2cc(S(=O)(=O)N3CCC(C(=O)NCCOC)CC3)ccc21	.	.	.	/	.	.
CC1CCN(C(=S)c2ccc([N+](=O)[O-])cc2)CC1	.	7.94µM	?	.	.	?
COc1ccccc1CN1C[C@@H]2C[C@@H](c3cccc(C)n3)N3CCC[C@@]23C1=O	.	/	.	.	.	.
Cc1ccc(-n2c3c(cc(-c4nc(-c5ccc(Cl)cc5)cs4)c2=O)C(=O)CC(C)(C)C3)cc1	.	.	.	/	.	.
